Results reported in PubChem BioAssay AID1745847 (National Center for Advancing Translational Sciences (NCATS), 2022).
Hit rate of the full screen: of about 2,100 compounds, about 670 (32%) were called active. Roughly 50% stayed inconclusive and do not appear here. The list shows a part of the results. A number with no mark means an inactive call. Calls come from the whole dose curve; as a rule, active = well fitted inhibition curve with a large enough effect; inconclusive = small, poorly fitted or top-dose-only effect; inactive = no such curve, though single readings can be large or run the other way.
% is set by controls: 0 for no effect and ±100 for the full control effect; potency is the fitted concentration of half-maximal effect.

Assay: CMV-Luciferase Counterscreen for Inhibitors of ATXN expression; note: nearly all actives have a fitted effect of over 55% in size
Conditions: HEK-293 CMV-luciferase reporter, luminescence, 24 h; series mostly up to 57.5 µM
Compound `CCOC(=O)/C=C/C(=O)Nc1ccc(Oc2ccccc2)cc1` has an activity change, negative = inhibition of -6.32% [at 11.4 µM]. In the case of `CCN1CCN(c2ccc(S(=O)(=O)N3CCCCC3)cc2NC(=O)c2ccc([N+](=O)[O-])s2)CC1`, the Potency is reported as 3.16 µM (active). With `C(=NN1CCCCCC1)c1ccc2ccccc2n1` the Potency was 15.8 µM (active). For `O=C(NCCc1cn2ccccc2n1)c1cc(COc2ccc3ncccc3c2)on1`, the Potency was 14.1 µM (active). With `Cc1ccc(SC2=C(Sc3ccc(C)cc3)C(=O)c3ccccc3C2=O)cc1` the Potency was “inactive”. With `CC1(C(=O)Nc2cnc3ccccc3c2)CCN1C(=O)c1ccccc1CCc1ccccc1` (stereo not given) the Potency was 28.2 µM (active). For `O=C(N/N=C/c1ccc([N+](=O)[O-])o1)c1ccc2c(c1)OCO2`, the Potency was 12.6 µM (active). With `CC(=O)N(C1=C(Cl)C(=O)c2ccccc2C1=O)C1CCCCC1` the Potency was 12.6 µM (active). With `Cc1cc(C)c2c(N)c3cccc(C)c3nc2n1` the Potency was 10 µM (active). In the case of `Cc1ccc(S(=O)(=O)/C(=C/Cl)NC(=O)c2ccccc2)cc1`, the Potency is reported as 11.2 µM (active). For `COc1ccccc1N1CCN(Cc2ccc(O)c3ncccc23)CC1`, the Potency was 0.891 µM (active). In the case of `CC(C)CCn1c(N)c(S(=O)(=O)c2cccs2)c2nc3ccccc3nc21`, the Potency is reported as 3.16 µM (active). With `CC(=O)Nc1ccc(C(=O)N/N=C/c2cc(Br)cc(Br)c2O)cc1` the Potency was 11.2 µM (active). Work on `CC1(C(=O)NCc2ccco2)CCN1C(=O)C1(c2ccccc2)CC1` (stereo not given) yielded an activity change, negative = inhibition of -4.65% [at 11.4 µM]. In the case of `COc1ccc(C(=O)C=CNNC(=O)c2ccc(Cl)cc2)cc1`, the Potency is reported as 11.2 µM (active). `CC(SC(C)C(=O)NN=Cc1cccc(Cl)c1)C(=O)NN=Cc1cccc(Cl)c1` (stereo not given) showed an activity change, negative = inhibition of -24.3% [at 11.4 µM]. With `Cc1cc(C(=O)CN2C(=O)c3ccccc3S2(=O)=O)c(C)n1C(C)C` the Potency was 0.562 µM (active). In the case of `O=C(N/N=C/c1ccc(O)cc1O)/C(=C/c1ccccc1)CCO`, the Potency is reported as 1.78 µM (active). Work on `OC(c1ccccc1)(c1nc(-c2ccc3ccccc3c2)cs1)C(F)(F)F` (stereo not given) yielded an activity change, negative = inhibition of 26.4% [at 11.4 µM]. With `N#Cc1cc2c(=O)n3ccccc3nc2n(-c2ccccc2Cl)c1=O` the Potency was “inactive”. In the case of `CCOc1cc([C@@H]2C[C@H]3CN(c4ccccc4)C(=O)[C@]34CCCN24)ccc1OC`, the Potency is reported as “inactive”. With `COc1ccc(OCc2cccc(C(=O)Nn3cc([N+](=O)[O-])cn3)c2)cc1` the Potency was 0.398 µM (active). Compound `CCn1c2ccccc2c2cc(NC(=O)COC(=O)c3ccccc3F)ccc21` has an activity change, negative = inhibition of 9.52% [at 11.4 µM]. For `O=C(N/N=C/c1cc(Cl)ccc1O)c1cccnc1`, the Potency was 0.631 µM (active). In the case of `Cc1cc(N/N=C/c2ccccc2[N+](=O)[O-])nc(-n2nc(C)cc2C)n1`, the Potency is reported as 7.08 µM (active).
